# Assay results taken from PMC10812921, “Transcriptional Coactivator BOB1 (OBF1, OCA-B) Modulates the Specificity of DNA Recognition by the POU-Domain Factors OCT1 and OCT2 in a Monomeric Configuration”.
# Experiments:
# [1] = target: POU1 (OCT1 POU domain) (human, UniProt P14859 260-458); assay: EMSA-SELEX-seq; no BOB1; 20 mM Tris-HCl pH 7.6, 140 mM NaCl, 10% glycerol, 0.5 mM EDTA, 0.05% Triton X-100, 0.1 mg/mL BSA, 0.1 mg/mL poly(dI-dC), 5 mM DTT, room temperature, 20 min; high values mean tight binding; details: protein: recombinant; dsDNA, one strand shown
# Outline: (§1)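 Binding preference is reported as the percentage of sequenced 8-mers that match a motif pattern. Tagged POU-domain proteins were made in E. coli BL21, purified under denaturing conditions and renatured. A 30 ng portion was combined with 300 ng of a PCR-amplified double-stranded random 35-nt library, with or without 28 ng coactivator protein, in 20 μL Tris–HCl pH 7.6 binding buffer for 20 min at RT. Complex bands were excised from native 6% PAGE, eluted and PCR-amplified over four rounds before Illumina sequencing.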
# [2] = target: T1, POU2 (OCT2 POU domain) (human, UniProt P09086 175-386); assay: as above; details: protein: recombinant; dsDNA, one strand shown
# T1 sequence: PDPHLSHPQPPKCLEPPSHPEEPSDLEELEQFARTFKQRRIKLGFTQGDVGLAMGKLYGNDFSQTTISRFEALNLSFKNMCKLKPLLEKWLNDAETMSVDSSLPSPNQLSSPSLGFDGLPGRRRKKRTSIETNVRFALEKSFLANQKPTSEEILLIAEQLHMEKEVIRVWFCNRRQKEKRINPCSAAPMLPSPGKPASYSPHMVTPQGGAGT
# Outline: as §1
# [3] = target: POU1 (OCT1 POU domain);BOB1 (OBF1, OCA-B) (human;human, UniProt P14859;Q16633 260-458;1-256, |); assay: EMSA-SELEX-seq; with BOB1 (ternary complex band); 20 mM Tris-HCl pH 7.6, 140 mM NaCl, 10% glycerol, 0.5 mM EDTA, 0.05% Triton X-100, 0.1 mg/mL BSA, 0.1 mg/mL poly(dI-dC), 5 mM DTT, room temperature, 20 min; high values mean tight binding; details: protein: recombinant;recombinant; copies: 1;1; dsDNA, one strand shown
# Outline: as §1
# [4] = target: T2, POU2 (OCT2 POU domain);BOB1 (OBF1, OCA-B) (human;human, UniProt P09086;Q16633 175-386;1-256, |); assay: as above; details: protein: recombinant;recombinant; copies: 1;1; dsDNA, one strand shown
# T2 sequence 1: T1 sequence
# T2 sequence 2: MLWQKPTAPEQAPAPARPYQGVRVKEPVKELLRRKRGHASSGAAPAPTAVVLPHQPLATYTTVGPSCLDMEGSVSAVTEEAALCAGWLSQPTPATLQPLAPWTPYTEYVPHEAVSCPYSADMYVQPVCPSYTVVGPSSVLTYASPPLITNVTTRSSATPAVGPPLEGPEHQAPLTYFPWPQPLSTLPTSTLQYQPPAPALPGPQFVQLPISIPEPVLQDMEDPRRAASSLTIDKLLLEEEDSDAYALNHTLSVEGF
# Outline: as §1
# Sequence of POU1 (OCT1 POU domain) (P14859 260-458): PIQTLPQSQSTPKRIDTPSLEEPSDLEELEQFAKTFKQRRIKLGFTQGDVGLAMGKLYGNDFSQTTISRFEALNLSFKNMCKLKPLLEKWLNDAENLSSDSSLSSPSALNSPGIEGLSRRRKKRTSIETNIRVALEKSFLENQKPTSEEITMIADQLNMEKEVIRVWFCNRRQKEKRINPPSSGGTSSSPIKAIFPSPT
Sequence,binding signal [1],binding signal [2],binding signal [3],binding signal [4]
ATTCTAAT,0.448 % of ANNNNAAN 8-mers,0.532 % of ANNNNAAN 8-mers,0.12 % of ANNNNAAN 8-mers,0.152 % of ANNNNAAN 8-mers
ACATTAAC,0.0984 % of ANNNNAAN 8-mers,0.115 % of ANNNNAAN 8-mers,0.0402 % of ANNNNAAN 8-mers,0.0363 % of ANNNNAAN 8-mers
ACGCTAAT,0.108 % of ANNNNAAN 8-mers,0.14 % of ANNNNAAN 8-mers,0.046 % of ANNNNAAN 8-mers,0.0611 % of ANNNNAAN 8-mers
AAGACAAT,0.0477 % of ANNNNAAN 8-mers,0.0478 % of ANNNNAAN 8-mers,0.0382 % of ANNNNAAN 8-mers,0.0405 % of ANNNNAAN 8-mers
AAATAAAC,0.116 % of ANNNNAAN 8-mers,0.119 % of ANNNNAAN 8-mers,0.142 % of ANNNNAAN 8-mers,0.13 % of ANNNNAAN 8-mers
ATATCAAT,0.117 % of ANNNNAAN 8-mers,0.139 % of ANNNNAAN 8-mers,0.0804 % of ANNNNAAN 8-mers,0.0776 % of ANNNNAAN 8-mers
ACAGCAAA,0.0248 % of ANNNNAAN 8-mers,0.0213 % of ANNNNAAN 8-mers,0.0359 % of ANNNNAAN 8-mers,0.0347 % of ANNNNAAN 8-mers
AAAGGAAC,0.0435 % of ANNNNAAN 8-mers,0.0443 % of ANNNNAAN 8-mers,0.0476 % of ANNNNAAN 8-mers,0.0371 % of ANNNNAAN 8-mers
ACTTGAAG,0.0198 % of ANNNNAAN 8-mers,0.0236 % of ANNNNAAN 8-mers,0.0273 % of ANNNNAAN 8-mers,0.0239 % of ANNNNAAN 8-mers
AACACAAA,0.0454 % of ANNNNAAN 8-mers,0.0443 % of ANNNNAAN 8-mers,0.0648 % of ANNNNAAN 8-mers,0.0438 % of ANNNNAAN 8-mers
AAGAAAAC,0.0473 % of ANNNNAAN 8-mers,0.0345 % of ANNNNAAN 8-mers,0.0644 % of ANNNNAAN 8-mers,0.0355 % of ANNNNAAN 8-mers
AGTGTAAA,0.0576 % of ANNNNAAN 8-mers,0.0667 % of ANNNNAAN 8-mers,0.0687 % of ANNNNAAN 8-mers,0.052 % of ANNNNAAN 8-mers
AGTAAAAC,0.0427 % of ANNNNAAN 8-mers,0.0391 % of ANNNNAAN 8-mers,0.0663 % of ANNNNAAN 8-mers,0.0454 % of ANNNNAAN 8-mers
ACGGTAAC,0.0164 % of ANNNNAAN 8-mers,0.0259 % of ANNNNAAN 8-mers,0.0144 % of ANNNNAAN 8-mers,0.0239 % of ANNNNAAN 8-mers
AATTCAAC,0.069 % of ANNNNAAN 8-mers,0.0708 % of ANNNNAAN 8-mers,0.0589 % of ANNNNAAN 8-mers,0.0512 % of ANNNNAAN 8-mers
AAGACAAG,0.0259 % of ANNNNAAN 8-mers,0.0305 % of ANNNNAAN 8-mers,0.0261 % of ANNNNAAN 8-mers,0.0281 % of ANNNNAAN 8-mers
ATGCTAAG,0.149 % of ANNNNAAN 8-mers,0.156 % of ANNNNAAN 8-mers,0.0777 % of ANNNNAAN 8-mers,0.0726 % of ANNNNAAN 8-mers
AGGCGAAG,0.024 % of ANNNNAAN 8-mers,0.0305 % of ANNNNAAN 8-mers,0.0242 % of ANNNNAAN 8-mers,0.0297 % of ANNNNAAN 8-mers
ATCCCAAA,0.0263 % of ANNNNAAN 8-mers,0.0253 % of ANNNNAAN 8-mers,0.0343 % of ANNNNAAN 8-mers,0.0297 % of ANNNNAAN 8-mers
AAAGCAAC,0.0256 % of ANNNNAAN 8-mers,0.0259 % of ANNNNAAN 8-mers,0.0281 % of ANNNNAAN 8-mers,0.0272 % of ANNNNAAN 8-mers
ATAAAAAG,0.0915 % of ANNNNAAN 8-mers,0.114 % of ANNNNAAN 8-mers,0.0925 % of ANNNNAAN 8-mers,0.0735 % of ANNNNAAN 8-mers
AGATAAAA,0.0542 % of ANNNNAAN 8-mers,0.057 % of ANNNNAAN 8-mers,0.0597 % of ANNNNAAN 8-mers,0.0462 % of ANNNNAAN 8-mers
ACTTTAAA,0.0713 % of ANNNNAAN 8-mers,0.0817 % of ANNNNAAN 8-mers,0.0652 % of ANNNNAAN 8-mers,0.0495 % of ANNNNAAN 8-mers
ATAGCAAC,0.0183 % of ANNNNAAN 8-mers,0.0184 % of ANNNNAAN 8-mers,0.0207 % of ANNNNAAN 8-mers,0.0405 % of ANNNNAAN 8-mers
AACTGAAT,0.0885 % of ANNNNAAN 8-mers,0.108 % of ANNNNAAN 8-mers,0.0562 % of ANNNNAAN 8-mers,0.0735 % of ANNNNAAN 8-mers
ACTATAAA,0.0439 % of ANNNNAAN 8-mers,0.0403 % of ANNNNAAN 8-mers,0.041 % of ANNNNAAN 8-mers,0.0421 % of ANNNNAAN 8-mers
AGCAGAAT,0.0435 % of ANNNNAAN 8-mers,0.0621 % of ANNNNAAN 8-mers,0.0511 % of ANNNNAAN 8-mers,0.0561 % of ANNNNAAN 8-mers
ATCGAAAT,0.0694 % of ANNNNAAN 8-mers,0.0633 % of ANNNNAAN 8-mers,0.0777 % of ANNNNAAN 8-mers,0.0512 % of ANNNNAAN 8-mers
AGCGAAAT,0.0526 % of ANNNNAAN 8-mers,0.0627 % of ANNNNAAN 8-mers,0.0492 % of ANNNNAAN 8-mers,0.0619 % of ANNNNAAN 8-mers
ATAAGAAG,0.0614 % of ANNNNAAN 8-mers,0.0771 % of ANNNNAAN 8-mers,0.0562 % of ANNNNAAN 8-mers,0.0636 % of ANNNNAAN 8-mers
